The campaign covered roughly 220,000 compounds. About 770 (0.35%) were called active. Roughly 15% stayed inconclusive and do not appear here. The list comes from a sample in which actives are over-represented; it also holds similar structures and randomly drawn compounds. Unmarked numbers belong to inactive results. No stated cut-off is given here; in the data, active means binding response below about 49% or above about 150%; inconclusive means no clear call, values can overlap the other calls; inactive means in between.

These results are taken from PubChem BioAssay AID1439 (NMMLSC, 2008).

The target in this experiment is Guanine nucleotide-binding protein G(o) subunit alpha (Homo sapiens) (UniProt P09471). The experiment in a line: RGS7-Galphao binding modulators, primary screen, biochemical, multiplexed bead flow cytometry (AID 1439).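 Further: fluorescent Galphao held in activated GDP-AlF4 state binding bead-coupled RGS7.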 The conditions noted are these: at 10 µM, actives lie on both sides. (In general: A flow cytometer gives signals particle by particle.)
Sequence of Guanine nucleotide-binding protein G(o) subunit alpha (Homo sapiens) (P09471 whole entry, looked up): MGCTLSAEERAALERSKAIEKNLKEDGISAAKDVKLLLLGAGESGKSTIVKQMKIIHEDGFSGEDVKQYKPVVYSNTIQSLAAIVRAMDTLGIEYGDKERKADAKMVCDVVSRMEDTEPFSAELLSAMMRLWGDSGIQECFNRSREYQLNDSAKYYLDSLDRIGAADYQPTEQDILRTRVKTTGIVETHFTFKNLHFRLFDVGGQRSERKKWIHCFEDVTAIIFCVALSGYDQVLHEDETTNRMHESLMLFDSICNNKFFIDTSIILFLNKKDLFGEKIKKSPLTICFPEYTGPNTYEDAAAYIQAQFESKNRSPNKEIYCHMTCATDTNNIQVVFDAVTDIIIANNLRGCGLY
As to `O=C(CSc1nnc(-c2c[nH]c3ccccc23)o1)c1ccccc1`, the binding response (% of control) is 95.2%.

For `Cc1ccc(NC(=O)NCC(c2cccnc2)N2CCOCC2)cc1` (stereo not drawn), the binding response (% of control) was 100%.

Regarding `COc1ccc(/C(O)=C2\C(=O)C(=O)N(Cc3ccco3)C2c2ccc(OC)cc2OC)cc1` (stereo not drawn), the binding response (% of control) was 98.7%.

Turning to `Cc1c(CN2CCCC(C(=O)c3cccc(Cl)c3)C2)c(=O)n(-c2ccccc2)n1C` (stereo not drawn), the binding response (% of control) is 230% (active).

Regarding `Cc1ccc(S(=O)(=O)CC(=O)Nc2c(C)n(C)n(-c3ccccc3)c2=O)cc1`, the binding response (% of control) is 95.9%.

For `Cc1cccc(N2CCN(Cc3c(C)n(C)n(-c4ccccc4)c3=O)CC2)c1C`, the binding response (% of control) was 103%.

As to `N#Cc1nc(Cc2ccccc2)oc1NCCc1ccccc1`, the binding response (% of control) is 102%.

On to `COc1ccc2oc(=O)c(C(=O)N3CCCC3)cc2c1`, for which the binding response (% of control) is 101%.

Regarding `CCOC(=O)CSc1nc2c(sc(=S)n2CCc2ccccc2)c(=O)n1Cc1ccco1`, the binding response (% of control) was 113%.

As to `CCN(CC)S(=O)(=O)c1ccc(N2CCCC2)c(NS(=O)(=O)c2cccs2)c1`, the binding response (% of control) is 103%.

Consider `O=C1NC2(CCCCCC2)C(=O)N1CCS(=O)(=O)Oc1ccccc1`, for which the binding response (% of control) was 97.1%.

With `COC(=O)c1cc2n(n1)CCCNC2=O`, the binding response (% of control) was 106%.

Take `CC(OC(=O)c1ccc2ccccc2n1)C(=O)c1ccccc1` (stereo not drawn): the binding response (% of control) was 104%.

In the case of `CCC(=O)OCCNc1nc(-c2ccccc2)nc2ccccc12`, the binding response (% of control) is 110%.

With `O=C(COc1ccccc1)N1CCc2ccccc2C1`, the binding response (% of control) was 103%.

On to `CN1CCN(C(CNS(=O)(=O)c2cccs2)c2cccnc2)CC1` (stereo not drawn), for which the binding response (% of control) is -9.98% [inhibitor] (active).

With `CCCCCCCNc1nc(Cl)nc(NCCO)n1`, the binding response (% of control) is 93.6%.

For the compound `CC(=O)N1CCc2cc(Br)cc(S(=O)(=O)CCC(=O)Nc3c(C)n(C)n(-c4ccccc4)c3=O)c21`, the binding response (% of control) is 98.9%.

As for `CN1CCN(CCCCOc2ccccc2-c2ccccc2)CC1`, the binding response (% of control) was 102%.

As for `O=C(COC(=O)CCc1ccc(S(=O)(=O)N2CCOCC2)cc1)Nc1cccc(Cl)c1`, the binding response (% of control) was 99.8%.

As for `CCn1c(=N)n(CC(=O)c2cccc(OC)c2)c2ccccc21`, the binding response (% of control) is 96.8%.

Turning to `CC(=O)NC(Cc1ccc(F)c(F)c1)C(=O)NC1CCN(C(=O)c2ccc(C)cc2)CC1` (stereo not drawn), the binding response (% of control) was 95.6%.

Turning to `COc1ccc(CC(=O)n2nc(-c3cccnc3)nc2N)cc1`, the binding response (% of control) is 97.3%.

As for `O=C(NCCCN1CCOCC1)c1ccc([N+](=O)[O-])cc1[N+](=O)[O-]`, the binding response (% of control) is 101%.

As to `CCOCCCNCc1ccc(OCc2ccc(F)cc2)c(OC)c1`, the binding response (% of control) is 103%.

On to `O=C(OCC1O[C@@H](OC(=O)c2cc(O)c(O)c(O)c2)[C@@H](OC(=O)c2cc(O)c(O)c(O)c2)[C@@H](OC(=O)c2cc(O)c(O)c(O)c2)[C@@H]1OC(=O)c1cc(O)c(O)c(O)c1)c1cc(O)c(O)c(O)c1` (stereo partly drawn), for which the binding response (% of control) was 20.5% [inhibitor] (active).

As to `O=C(Nc1ccc(-n2ccnc2P(=O)(O)c2ccccc2)cc1)c1ccccc1Br`, the binding response (% of control) was 152% (active).

On to `CN1CCN(Cc2c(O)ccc3c2oc(=O)c2ccccc23)CC1`, for which the binding response (% of control) was 99.2%.

In the case of `COc1ccc(C2=NOC(COC(=O)c3ccc4ccccc4n3)C2)cc1` (stereo not drawn), the binding response (% of control) is 97%.

For the compound `Cc1ccccc1CN1CCN(C(=O)c2cccc(F)c2)CC1`, the binding response (% of control) was 105%.

Take `CN(CC(=O)NC1CCCCC1)S(=O)(=O)c1ccc(Br)s1`: the binding response (% of control) is 99.1%.

In the case of `O=S(=O)(c1ccc(-c2ccccc2)cc1)N1CCCC1`, the binding response (% of control) is 106%.

Take `COc1cccc(C2c3[nH]c4ccccc4c3CCN2Cc2cccc(C)n2)c1` (stereo not drawn): the binding response (% of control) is 102%.

In the case of `COc1cccc(C(=O)NNC(=O)c2ccccc2Br)c1`, the binding response (% of control) was 99%.

Consider `O=C(CCCCCn1c(=O)[nH]c2ccccc2c1=O)NCCc1c[nH]c2ccccc12`, for which the binding response (% of control) was 102%.

For `CC(C)(C)C(=O)CN1C2=NCCN2c2ccccc21`, the binding response (% of control) is 109%.

Turning to `Cc1cnc(C(=O)N2CCCC(C(=O)c3ccc(C(F)(F)F)cc3)C2)cn1` (stereo not drawn), the binding response (% of control) is 107%.

As to `CCOc1cc(NC(=O)c2ccccn2)c(OCC)cc1NC(=O)c1ccc(OC)cc1`, the binding response (% of control) was 107%.

Consider `CC(C)N1CCC(N2CCN(Cc3cccnc3)CC2CCO)CC1` (stereo not drawn), for which the binding response (% of control) is 100%.

With `CCCn1nnnc1NC(=O)COc1ccc(Cl)cc1C`, the binding response (% of control) was 17.1% [inhibitor] (active).

Turning to `CN(c1ccccc1)c1ccc(/C=c2\s/c(=C(/C#N)C(=O)C(C)(C)C)n(Cc3ccco3)c2=O)cc1`, the binding response (% of control) is 421% (active).

For `Cc1ccc(NC(=O)CN2CCCCC2)c2c1CC(C)(C)O2`, the binding response (% of control) is 103%.

Consider `Cc1c(C(=O)Nc2ccccc2)sc2nc3n(c(=O)c12)CCCCC3`, for which the binding response (% of control) was 94.2%.

In the case of `Cc1ccc(S(=O)(=O)/N=C(/Nc2ccc3[nH]c(=O)[nH]c3c2)c2ccccc2)cc1`, the binding response (% of control) was 104%.

With `CCn1ccnc1CN(C)Cc1nc(-c2ccc3c(c2)OCO3)no1`, the binding response (% of control) is 96.5%.

On to `O=C(NC1CC1)c1cccc(Br)c1`, for which the binding response (% of control) was 102%.

Take `Cc1ccccc1NC(=O)Cn1c(=O)n(CC2CCCO2)c(=O)c2ccccc21` (stereo not drawn): the binding response (% of control) was 106%.

As for `Cn1c(=O)c2c(n(Cc3ccccc3)c1=O)NC(=O)C2CC(=O)N1CCc2ccccc2C1` (stereo not drawn), the binding response (% of control) was 13.5% [inhibitor] (active).

For the compound `CCOC(=O)c1ccc(N2C(=O)CC(N3CCN(C(=O)c4ccccc4)CC3)C2=O)cc1` (stereo not drawn), the binding response (% of control) was 99.4%.

As for `COCCCN1C(=O)C(=O)/C(=C(/O)c2ccc3c(c2)CC(C)O3)C1c1cccnc1` (stereo not drawn), the binding response (% of control) is 93.5%.

Turning to `Cn1c(=NC(=O)C2CC2)sc2cc(F)cc(F)c21`, the binding response (% of control) was 95.6%.

`COc1ccc(C2CC(c3ccccc3)Nc3ncnn32)cc1` (stereo not drawn): the binding response (% of control) is 93.2%.

As to `O=C(O)CCCCCNc1ncnc2ccc(Br)cc12`, the binding response (% of control) was 91.8%.

Regarding `CCOc1cc(C(=O)N2CCc3cc(OC)c(OC)cc3C2)ccc1OC(F)F`, the binding response (% of control) was 159% (active).

On to `Fc1ccc(COc2cccc(-c3n[nH]c(=S)o3)c2)cc1`, for which the binding response (% of control) is 103%.

On to `CCOc1ccc(S(=O)(=O)Nc2nccs2)cc1`, for which the binding response (% of control) is 101%.

In the case of `CN(C)C(=O)CSc1n[nH]c(-c2ccco2)n1`, the binding response (% of control) was 107%.

Consider `N/C(=N/O)c1cccn1Cc1ccccc1[N+](=O)[O-]`, for which the binding response (% of control) was 99.3%.

In the case of `CCN(CC)CCOc1ccc2c(c1)C(=NNC(=O)c1ccccn1)c1cc(OCCN(CC)CC)ccc1-2`, the binding response (% of control) was 216% (active).

Consider `Cc1ccc(S(=O)(=O)NCCc2nnc3ccc(SCc4cccnc4)nn23)cc1`, for which the binding response (% of control) was 95.6%.

Take `CCOc1ccccc1NC(=O)CCN1CCN(S(=O)(=O)c2ccc(OC)cc2)CC1`: the binding response (% of control) is 100%.

As to `CN1C(=O)/C(=C/c2ccc(C(=O)NC3CCCC3)cc2)Oc2ccccc21`, the binding response (% of control) was 98.8%.

For the compound `COc1cc2c(cc1OC)CN(C(=O)c1cc(=O)c3ccccc3o1)CC2`, the binding response (% of control) is 97.6%.

As for `COc1ccccc1C(=O)n1nc(-c2ccccc2)nc1N`, the binding response (% of control) is 100%.

Turning to `O=C(COc1ccc(-c2ccccc2)cc1)NN=C1CCCC1`, the binding response (% of control) was 108%.

Turning to `C=CCn1c(Cn2nnc3ccccc32)nnc1SCC(=O)N/N=C/c1cc(Br)cc(OC)c1O`, the binding response (% of control) is -19.4% [inhibitor] (active).

Take `Cc1ccc(Cn2ccc(NC(=O)C3C4CCC(C4)C3C(=O)O)n2)cc1` (stereo not drawn): the binding response (% of control) was 99.7%.

As for `c1ccc2c(NC3C4CC5CC(C4)CC3C5)nc(N3CCOCC3)nc2c1` (stereo not drawn), the binding response (% of control) was 100%.

With `Cc1cc(C)n2nc(C(=O)N(C)C(c3ccccc3)c3ccccc3)nc2n1`, the binding response (% of control) is 99%.

On to `CN(C)S(=O)(=O)Oc1ccccc1C(=O)Nc1ccccc1Cl`, for which the binding response (% of control) is 223% (active).

Regarding `N#Cc1nc(-c2ccc(OCc3ccccc3)cc2)oc1NCCCN1CCOCC1`, the binding response (% of control) is 97.2%.

On to `Cc1cc2nc(C)n(CCCNC(=O)Nc3ccccc3)c2cc1C`, for which the binding response (% of control) is 180% (active).

In the case of `CC(=O)c1ccc(NC(=O)C(C)N(C)CC(=O)Nc2ccccc2Cl)cc1` (stereo not drawn), the binding response (% of control) is 98.2%.

`COc1ccc(C(=O)NC2CCN(C(=S)NCCc3ccccc3)CC2)cc1`: the binding response (% of control) is 91.3%.

In the case of `CCOC(=O)c1[nH]cnc1C(=O)Nc1ccccc1C`, the binding response (% of control) is 100%.

Consider `Cc1ccc(S(=O)(=O)N(C)CC(=O)NC2CCCC2)cc1`, for which the binding response (% of control) is 98.3%.

`CC(=O)Nc1ccc(/C=N/NC(=O)c2cccs2)cc1`: the binding response (% of control) was 99.9%.

In the case of `Cc1cc(C)cc(N(C(C)C(=O)Nc2c(C)n(C)n(-c3ccccc3)c2=O)S(C)(=O)=O)c1` (stereo not drawn), the binding response (% of control) was 101%.

On to `O=C(CN1CCCCC1)N1c2ccccc2Sc2ccc(C(F)(F)F)cc21`, for which the binding response (% of control) is 27.5% [inhibitor] (active).

Take `Clc1ccc(C2CC(c3cccs3)n3ncnc3N2)cc1Cl` (stereo not drawn): the binding response (% of control) is 99.3%.

With `Cc1ccc(N(CC(O)CN2CCCC2)S(=O)(=O)c2ccccc2)cc1` (stereo not drawn), the binding response (% of control) was 99.4%.

In the case of `O=C(COc1ccc(Cl)cc1)N1CCN(c2cccc(C(F)(F)F)c2)CC1`, the binding response (% of control) was 104%.

For `CC(=O)NC1C(OCc2ccccc2)OC(COC(C)=O)C(OC(C)=O)C1OC(C)=O` (stereo not drawn), the binding response (% of control) is 99.5%.

Consider `COc1ccc(C(=O)COC(=O)c2ccc3ccccc3n2)cc1`, for which the binding response (% of control) was 39% [inhibitor] (active).

On to `Cc1cc(C)n(CCNCc2c(C(=O)N3C[C@@H](C)O[C@@H](C)C3)nc3ccc(Cl)cn23)n1`, for which the binding response (% of control) is 98.3%.

As for `Cc1ccc(NC(=O)c2cccnc2C(=O)Nc2ccc(C)cc2)cc1`, the binding response (% of control) is 106%.

Regarding `Cc1cc(C2=NNC(=Nc3ccc(S(=O)(=O)N4CCOCC4)cc3)SC2)c(C)n1CC1CCCO1` (stereo not drawn), the binding response (% of control) was 104%.

For the compound `CCC(=O)NC(=S)Nc1ccc(NC(=O)c2ccco2)c(Cl)c1`, the binding response (% of control) is 102%.

Regarding `Cc1cc(NC(=O)COc2ccc(Cl)cc2Cl)n(CCC#N)n1`, the binding response (% of control) was 93.9%.

`CC1=CC=CC2=N/C(=N\S(=O)(=O)c3ccc(F)cc3F)c3ccccc3CN12`: the binding response (% of control) is 101%.

On to `CCOC(=O)C1=C(C)NC(=O)N(C(C)=O)C1c1ccc(Cl)cc1` (stereo not drawn), for which the binding response (% of control) is 104%.

On to `Cc1c(-c2cccc(Cl)c2)nc2ccccc2c1C(=O)OCC(=O)N(C)C1CCS(=O)(=O)C1` (stereo not drawn), for which the binding response (% of control) is 97%.

Regarding `O=C(CSc1ccc2nnc(-c3ccccc3)n2n1)N1CCCc2ccccc21`, the binding response (% of control) is 207% (active).
